Counter-ions that a name gives are not always drawn.

This assay relates to S. cerevisiae AD1-9 (efflux-pump deficient), vegetative growth in YPD. The assay can be described thus: growth sensitivity score (doubling time z-score vs DMSO controls); higher = slower growth, strongly negative scores also mark growth inhibition (complete suppression), active = hit call of the paper. The method in brief: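 Yeast (Saccharomyces cerevisiae BY4741 and AD1-9) was grown in rich medium in microtiter plates from a starting OD600 of 0.065, with optical density read every 15 min over 24 hours. The growth sensitivity score was the difference between compound and solvent-only means, divided by the solvent-only standard deviation. Every experiment had eight solvent-only wells.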
For `O=c1c(O[C@@H]2O[C@H](CO)[C@@H](O)[C@H](O)[C@H]2O)c(-c2ccc(O)c(O)c2)oc2cc(O)cc(O)c12` [Isoquercetrin] (stock concentration (mM, diluted 1:100): 10), the growth sensitivity score is -0.6 (inactive).
As for `c1cnc(N2CCN(Cc3ccc4c(c3)OCO4)CC2)nc1` [Piribedil] (stock concentration (mM, diluted 1:100): 9.7), the figure is -3.77.
Take `O=C(O)Cc1ccccc1Nc1c(Cl)cccc1Cl` [Diclofenac] (stock concentration (mM, diluted 1:100): 10): the growth sensitivity score is 4.97 (active).
As for `COc1cc(C(=O)NC2CCCNC2)cc(OC)c1OC` (centres undefined) [Troxipide] (stock concentration (mM, diluted 1:100): 10.1), the figure is -0.49 (inactive); as for `C[C@H]1COc2c(C3(N)CC3)c(F)cc3c(=O)c(C(=O)O)cn1c23` [Pazufloxacin] (stock concentration (mM, diluted 1:100): 10), 0.07 (inactive).
Regarding `CN1CCC(=C2c3ccccc3CCc3sccc32)CC1` [Pizotyline] (stock concentration (mM, diluted 1:100): 10), the growth sensitivity score was 161 (active).
As for `CC[C@@]1(O)C(=O)OCc2c1cc1n(c2=O)Cc2cc3c(CN(C)C)c(O)ccc3nc2-1` [Topotecan hydrochloride] (stock concentration (mM, diluted 1:100): 9.2), the figure is 4.71 (active).
In the case of `Nc1c2c(nc3ccccc13)CCCC2` [Tacrine hydrochloride] (stock concentration (mM, diluted 1:100): 9), the growth sensitivity score is -5.79.
As for `O=C(CCCN1CC=C(n2c(=O)[nH]c3ccccc32)CC1)c1ccc(F)cc1` [Droperidol] (stock concentration (mM, diluted 1:100): 10), the figure is -1.57 (inactive); as for `CC(=O)CCCCn1cnc2c1c(=O)n(C)c(=O)n2C` [Lomifylline] (stock concentration (mM, diluted 1:100): 10), -0.96 (inactive); as for `O=C1c2c(O)cc(O)cc2OC(c2ccc(O)c(O)c2)C1O` (centres undefined) [Taxifolin] (stock concentration (mM, diluted 1:100): 10), -0.46 (inactive).
As for `CO[C@H]1/C=C/O[C@@]2(C)Oc3c(C)c(O)c4c(c3C2=O)C2=NC3(CCN(CC(C)C)CC3)NC2=C(NC(=O)/C(C)=C\C=C\[C@H](C)[C@H](O)[C@@H](C)[C@@H](O)[C@@H](C)[C@H](OC(C)=O)[C@@H]1C)C4=O` [Rifabutin] (stock concentration (mM, diluted 1:100): 10), the figure is 1.43 (inactive).
Regarding `COc1cc(CNC(=O)CCCC/C=C/C(C)C)ccc1O` [Capsaicin] (stock concentration (mM, diluted 1:100): 10), the growth sensitivity score is 25.8 (active).
With `N[C@@H](C(=O)N[C@@H]1C(=O)N2C(C(=O)O)=C(Cl)CS[C@H]12)c1ccccc1` [Cefaclor] (stock concentration (mM, diluted 1:100): 10), the growth sensitivity score was -1.29 (inactive).
As for `C/C=C1\[C@H]2C=C(C)C[C@]1(N)c1ccc(=O)[nH]c1C2` [Huperzine a] (stock concentration (mM, diluted 1:100): 10), the figure is 1.24 (inactive); as for `CC(=O)N1CCN(c2ccc(OCC3COC(Cn4ccnc4)(c4ccc(Cl)cc4Cl)O3)cc2)CC1` (centres undefined) [Ketoconazole] (stock concentration (mM, diluted 1:100): 10), 155 (active).
The figure for `Oc1ccc(C2CNCCc3c2cc(O)c(O)c3Cl)cc1` (centres undefined) [Fenoldopam mesylate] (stock concentration (mM, diluted 1:100): 7.7) is -1.09 (inactive); for `CN(C)CC[C@@H](c1ccc(Cl)cc1)c1ccccn1` [Dexchlorpheniramine maleate] (stock concentration (mM, diluted 1:100): 7) it is -0.12 (inactive); for `NC(=O)OCC(COC(N)=O)c1ccccc1` [Felbamate] (stock concentration (mM, diluted 1:100): 14) it is -0.62 (inactive).
Regarding `CN1CCN(C2=Nc3cc(F)ccc3Cc3ccccc32)CC1` [Fluperlapine] (stock concentration (mM, diluted 1:100): 10), the growth sensitivity score was 2.12 (active).
As for `CCn1cc(C(=O)O)c(=O)c2cc(F)c(N3CCN(C)CC3)cc21` [Pefloxacin mesylate] (stock concentration (mM, diluted 1:100): 7.9), the figure is 3.65 (active).
The figure for `CN1C(C(=O)Nc2ccccn2)=C(O)c2ccccc2S1(=O)=O` [Piroxicam] (stock concentration (mM, diluted 1:100): 10) is 0.98 (inactive).
As for `CNCC[C@H](Oc1cccc2ccccc12)c1cccs1` [Duloxetine hydrochloride] (stock concentration (mM, diluted 1:100): 8.9), the figure is 33.3 (active).
With `O=C1CCc2ccc(OCCCCN3CCN(c4cccc(Cl)c4Cl)CC3)cc2N1` [Aripiprazole] (stock concentration (mM, diluted 1:100): 10), the growth sensitivity score was 18.5 (active).
